Key:
Test in all cases: DAPPL (digital affinity profiling via proximity ligation, sequencing); 10 mM Tris-HCl pH 7.5, 50 mM NaCl, 1 mM DTT, 4% glycerol, room temperature, 30 min; GST-TFs on glutathione beads, 16-mer random dsDNA library, 0.1% formaldehyde crosslink after washing; high values mean tight binding
Settings in all cases: protein: recombinant; tags: N-terminal GST; dsDNA, one strand shown
ELK1 = target: T1, ELK1 (Homo sapiens, UniProt P19419 1-428)
T1 sequence: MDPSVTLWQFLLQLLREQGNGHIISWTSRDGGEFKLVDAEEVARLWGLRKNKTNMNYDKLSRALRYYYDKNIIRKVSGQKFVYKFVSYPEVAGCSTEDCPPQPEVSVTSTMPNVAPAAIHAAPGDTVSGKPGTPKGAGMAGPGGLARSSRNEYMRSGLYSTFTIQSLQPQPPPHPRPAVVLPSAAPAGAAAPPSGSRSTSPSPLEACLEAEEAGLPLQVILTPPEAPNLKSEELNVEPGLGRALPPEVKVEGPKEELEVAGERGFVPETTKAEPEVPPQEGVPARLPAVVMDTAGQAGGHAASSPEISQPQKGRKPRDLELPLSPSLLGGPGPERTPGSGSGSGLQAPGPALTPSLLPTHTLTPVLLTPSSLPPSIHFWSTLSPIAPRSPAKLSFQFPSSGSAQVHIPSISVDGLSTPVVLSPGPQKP
Method in brief: (§1)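 Human transcription factors fused to GST were expressed in yeast, captured on glutathione beads, given DNA barcodes and pooled with a GST-only negative control. Pools were incubated with 200 nmole of a 16-mer random double-stranded DNA library in Tris/NaCl/DTT/glycerol buffer at room temperature for 30 min. They were then washed, crosslinked with 0.1% formaldehyde, proximity-ligated (BsaI/T4 ligase, 1 h, 37 °C), PCR-amplified and sequenced on an Illumina NextSeq500. Binding signal is each 6-mer's read frequency for a factor divided by its frequency for the GST control.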

GABPA = target: T2, GABPA (Homo sapiens, UniProt Q06546 1-454)
T2 sequence: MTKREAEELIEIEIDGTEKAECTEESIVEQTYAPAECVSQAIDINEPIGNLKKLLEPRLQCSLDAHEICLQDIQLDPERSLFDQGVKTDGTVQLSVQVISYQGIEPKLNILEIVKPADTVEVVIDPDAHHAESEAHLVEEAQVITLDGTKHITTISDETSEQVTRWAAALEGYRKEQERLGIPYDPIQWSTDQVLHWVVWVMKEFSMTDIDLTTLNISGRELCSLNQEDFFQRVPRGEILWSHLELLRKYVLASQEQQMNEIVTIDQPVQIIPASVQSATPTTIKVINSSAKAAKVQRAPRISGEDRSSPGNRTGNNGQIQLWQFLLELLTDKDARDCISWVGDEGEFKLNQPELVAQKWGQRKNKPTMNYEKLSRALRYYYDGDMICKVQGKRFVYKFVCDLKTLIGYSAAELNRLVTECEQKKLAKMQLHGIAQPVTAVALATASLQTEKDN
Method in brief: as §1

ERG = target: T3, ERG (Homo sapiens, UniProt P11308 1-479)
T3 sequence: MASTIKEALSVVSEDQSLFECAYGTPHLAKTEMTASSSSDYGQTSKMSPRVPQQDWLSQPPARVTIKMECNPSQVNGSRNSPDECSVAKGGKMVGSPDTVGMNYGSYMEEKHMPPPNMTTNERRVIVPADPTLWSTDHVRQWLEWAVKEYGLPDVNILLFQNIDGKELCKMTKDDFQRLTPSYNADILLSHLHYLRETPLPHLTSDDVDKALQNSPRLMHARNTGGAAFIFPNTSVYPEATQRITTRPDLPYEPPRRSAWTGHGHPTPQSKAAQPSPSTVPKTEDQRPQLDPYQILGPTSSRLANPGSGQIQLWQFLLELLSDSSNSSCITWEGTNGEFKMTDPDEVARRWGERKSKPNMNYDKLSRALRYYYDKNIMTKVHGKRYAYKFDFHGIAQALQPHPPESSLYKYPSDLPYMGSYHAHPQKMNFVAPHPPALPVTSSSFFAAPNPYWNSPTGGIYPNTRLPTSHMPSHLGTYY
Method in brief: as §1

ELF1 = ELF1 (Homo sapiens, UniProt P32519 1-619)
Sequence of ELF1 (P32519 whole entry): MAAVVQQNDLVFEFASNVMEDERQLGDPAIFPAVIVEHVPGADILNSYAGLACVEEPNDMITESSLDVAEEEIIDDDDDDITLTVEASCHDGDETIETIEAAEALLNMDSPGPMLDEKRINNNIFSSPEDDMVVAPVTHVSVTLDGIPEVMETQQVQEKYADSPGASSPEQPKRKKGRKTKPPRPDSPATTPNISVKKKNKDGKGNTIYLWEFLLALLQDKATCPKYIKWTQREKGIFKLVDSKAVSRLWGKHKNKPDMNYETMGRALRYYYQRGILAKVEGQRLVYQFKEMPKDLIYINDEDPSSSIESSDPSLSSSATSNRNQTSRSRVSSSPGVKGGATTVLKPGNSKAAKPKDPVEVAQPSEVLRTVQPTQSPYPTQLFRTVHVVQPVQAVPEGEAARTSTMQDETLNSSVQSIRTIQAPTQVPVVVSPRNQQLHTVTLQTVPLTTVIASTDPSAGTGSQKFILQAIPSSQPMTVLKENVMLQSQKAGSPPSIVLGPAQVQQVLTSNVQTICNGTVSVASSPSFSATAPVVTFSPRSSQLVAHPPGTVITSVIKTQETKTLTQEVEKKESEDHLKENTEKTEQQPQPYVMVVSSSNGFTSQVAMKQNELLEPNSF
Method in brief: as §1

EHF = target: T4, EHF (Homo sapiens, UniProt Q9NZC4 1-300)
T4 sequence: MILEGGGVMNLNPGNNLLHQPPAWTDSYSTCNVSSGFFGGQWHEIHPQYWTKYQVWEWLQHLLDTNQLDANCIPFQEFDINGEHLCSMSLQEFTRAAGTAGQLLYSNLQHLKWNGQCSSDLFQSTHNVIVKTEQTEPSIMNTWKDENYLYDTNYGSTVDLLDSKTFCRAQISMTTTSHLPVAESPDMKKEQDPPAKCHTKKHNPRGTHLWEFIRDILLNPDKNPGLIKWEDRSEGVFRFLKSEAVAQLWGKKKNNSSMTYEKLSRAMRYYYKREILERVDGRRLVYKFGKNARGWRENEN
Method in brief: as §1

SPIB = SPIB (Homo sapiens, UniProt Q01892 1-262)
Sequence of SPIB (Q01892 whole entry): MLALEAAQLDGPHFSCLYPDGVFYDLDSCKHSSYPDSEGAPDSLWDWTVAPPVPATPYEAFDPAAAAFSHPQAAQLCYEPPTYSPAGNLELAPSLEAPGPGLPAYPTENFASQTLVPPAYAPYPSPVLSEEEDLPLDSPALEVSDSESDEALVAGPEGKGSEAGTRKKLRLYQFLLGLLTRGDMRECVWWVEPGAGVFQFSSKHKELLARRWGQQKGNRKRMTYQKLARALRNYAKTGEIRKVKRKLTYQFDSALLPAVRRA
Method in brief: as §1

ELK3 = target: T5, ELK3 (Homo sapiens, UniProt P41970 1-407)
T5 sequence: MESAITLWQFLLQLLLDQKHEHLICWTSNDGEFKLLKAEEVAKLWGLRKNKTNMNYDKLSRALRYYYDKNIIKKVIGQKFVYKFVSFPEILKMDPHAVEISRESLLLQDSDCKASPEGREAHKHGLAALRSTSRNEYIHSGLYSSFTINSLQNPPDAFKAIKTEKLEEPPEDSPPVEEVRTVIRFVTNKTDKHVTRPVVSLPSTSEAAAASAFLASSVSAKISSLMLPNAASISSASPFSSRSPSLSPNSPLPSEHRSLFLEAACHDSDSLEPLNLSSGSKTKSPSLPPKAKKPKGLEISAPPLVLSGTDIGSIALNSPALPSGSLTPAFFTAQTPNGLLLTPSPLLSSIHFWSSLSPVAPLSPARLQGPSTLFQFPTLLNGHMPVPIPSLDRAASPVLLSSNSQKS
Method in brief: as §1

SPIC = target: T6, SPIC (Homo sapiens, UniProt Q8N5J4 1-248)
T6 sequence: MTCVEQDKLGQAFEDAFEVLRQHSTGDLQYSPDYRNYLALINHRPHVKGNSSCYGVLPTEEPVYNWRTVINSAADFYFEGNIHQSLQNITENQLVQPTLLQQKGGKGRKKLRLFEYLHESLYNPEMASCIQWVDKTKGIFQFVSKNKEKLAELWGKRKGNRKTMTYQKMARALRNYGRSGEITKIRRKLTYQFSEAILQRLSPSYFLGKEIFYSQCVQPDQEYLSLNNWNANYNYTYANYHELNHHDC
Method in brief: as §1

ETV2 = target: T7, ETV2 (Homo sapiens, UniProt O00321 1-342)
T7 sequence: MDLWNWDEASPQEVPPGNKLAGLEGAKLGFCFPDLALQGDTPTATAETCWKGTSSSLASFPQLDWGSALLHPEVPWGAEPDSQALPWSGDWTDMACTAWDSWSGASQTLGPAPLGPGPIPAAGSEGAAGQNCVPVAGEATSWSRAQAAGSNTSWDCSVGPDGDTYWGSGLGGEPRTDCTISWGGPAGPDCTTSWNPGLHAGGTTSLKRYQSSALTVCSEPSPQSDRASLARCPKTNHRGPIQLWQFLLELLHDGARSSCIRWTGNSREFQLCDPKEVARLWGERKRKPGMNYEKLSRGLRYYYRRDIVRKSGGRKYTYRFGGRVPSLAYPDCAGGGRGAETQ
Method in brief: as §1

ELF3 = target: T8, ELF3 (Homo sapiens, UniProt P78545 1-371)
T8 sequence: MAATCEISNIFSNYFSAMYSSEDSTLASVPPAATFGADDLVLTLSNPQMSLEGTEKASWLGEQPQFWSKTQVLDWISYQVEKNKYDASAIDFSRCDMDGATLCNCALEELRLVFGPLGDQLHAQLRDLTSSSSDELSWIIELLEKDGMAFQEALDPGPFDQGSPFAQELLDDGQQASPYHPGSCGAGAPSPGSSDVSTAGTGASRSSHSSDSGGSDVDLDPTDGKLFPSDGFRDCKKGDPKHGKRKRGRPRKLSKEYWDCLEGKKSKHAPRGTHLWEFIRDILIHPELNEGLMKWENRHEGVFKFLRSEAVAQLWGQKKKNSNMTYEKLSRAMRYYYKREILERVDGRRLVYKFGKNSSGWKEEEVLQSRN
Method in brief: as §1

ETV1 = ETV1 (Homo sapiens, UniProt P50549 1-477)
Sequence of ETV1 (P50549 whole entry): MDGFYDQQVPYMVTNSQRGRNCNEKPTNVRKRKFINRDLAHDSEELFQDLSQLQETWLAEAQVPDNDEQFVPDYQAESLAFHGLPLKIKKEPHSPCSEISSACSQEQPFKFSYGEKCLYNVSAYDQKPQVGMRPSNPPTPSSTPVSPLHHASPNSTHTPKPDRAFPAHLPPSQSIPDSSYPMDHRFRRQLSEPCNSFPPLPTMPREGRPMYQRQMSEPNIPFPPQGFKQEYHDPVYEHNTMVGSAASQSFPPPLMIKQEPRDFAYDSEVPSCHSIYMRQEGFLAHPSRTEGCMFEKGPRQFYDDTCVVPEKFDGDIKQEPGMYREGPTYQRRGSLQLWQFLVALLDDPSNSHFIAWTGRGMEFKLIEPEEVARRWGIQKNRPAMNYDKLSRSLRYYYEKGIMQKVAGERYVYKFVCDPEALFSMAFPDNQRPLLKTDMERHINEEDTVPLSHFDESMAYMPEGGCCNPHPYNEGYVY
Method in brief: as §1

ERF = target: T9, ERF (Homo sapiens, UniProt P50548 1-548)
T9 sequence: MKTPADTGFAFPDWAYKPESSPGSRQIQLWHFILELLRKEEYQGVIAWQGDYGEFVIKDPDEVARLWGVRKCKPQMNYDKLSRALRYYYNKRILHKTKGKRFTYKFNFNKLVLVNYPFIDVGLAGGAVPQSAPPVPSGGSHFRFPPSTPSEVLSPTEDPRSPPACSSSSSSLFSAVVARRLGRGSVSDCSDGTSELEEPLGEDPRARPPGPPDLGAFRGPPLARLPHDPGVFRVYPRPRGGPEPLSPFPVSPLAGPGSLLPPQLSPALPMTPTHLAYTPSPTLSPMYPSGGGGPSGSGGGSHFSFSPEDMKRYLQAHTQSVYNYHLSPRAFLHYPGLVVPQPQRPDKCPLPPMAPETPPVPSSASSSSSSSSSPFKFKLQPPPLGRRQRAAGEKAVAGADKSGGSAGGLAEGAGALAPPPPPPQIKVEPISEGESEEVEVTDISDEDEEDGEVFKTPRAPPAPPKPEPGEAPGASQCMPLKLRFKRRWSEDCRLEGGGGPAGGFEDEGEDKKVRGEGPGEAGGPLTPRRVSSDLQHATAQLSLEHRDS
Method in brief: as §1

ETV3L = target: T10, ETV3L (Homo sapiens, UniProt Q6ZN32 1-361)
T10 sequence: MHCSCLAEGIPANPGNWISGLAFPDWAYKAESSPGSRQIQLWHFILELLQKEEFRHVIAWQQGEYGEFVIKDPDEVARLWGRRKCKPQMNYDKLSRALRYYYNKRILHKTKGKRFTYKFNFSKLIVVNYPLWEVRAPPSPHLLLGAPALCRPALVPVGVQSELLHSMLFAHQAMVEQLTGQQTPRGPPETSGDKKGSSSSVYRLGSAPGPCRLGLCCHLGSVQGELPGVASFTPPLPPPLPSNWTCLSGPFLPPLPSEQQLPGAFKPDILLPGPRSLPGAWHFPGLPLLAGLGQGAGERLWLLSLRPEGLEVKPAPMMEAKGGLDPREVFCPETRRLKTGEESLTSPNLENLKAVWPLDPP
Method in brief: as §1

ETS2 = target: T11, ETS2 (Homo sapiens, UniProt P15036 1-469)
T11 sequence: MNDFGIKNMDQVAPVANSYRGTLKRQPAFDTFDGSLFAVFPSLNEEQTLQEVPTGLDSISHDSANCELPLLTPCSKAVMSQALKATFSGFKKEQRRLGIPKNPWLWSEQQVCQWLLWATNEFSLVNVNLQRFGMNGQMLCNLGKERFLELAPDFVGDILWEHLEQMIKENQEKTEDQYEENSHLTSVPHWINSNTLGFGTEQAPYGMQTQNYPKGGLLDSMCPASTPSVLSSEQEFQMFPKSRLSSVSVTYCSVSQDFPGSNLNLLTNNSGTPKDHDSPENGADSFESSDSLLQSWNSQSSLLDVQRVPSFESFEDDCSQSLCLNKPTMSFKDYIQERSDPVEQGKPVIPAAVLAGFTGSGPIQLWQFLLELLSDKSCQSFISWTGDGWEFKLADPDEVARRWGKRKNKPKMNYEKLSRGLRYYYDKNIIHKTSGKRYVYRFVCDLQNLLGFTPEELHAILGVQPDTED
Method in brief: as §1

ETV3 = target: T12, ETV3 (Homo sapiens, UniProt P41162-2 1-143)
T12 sequence: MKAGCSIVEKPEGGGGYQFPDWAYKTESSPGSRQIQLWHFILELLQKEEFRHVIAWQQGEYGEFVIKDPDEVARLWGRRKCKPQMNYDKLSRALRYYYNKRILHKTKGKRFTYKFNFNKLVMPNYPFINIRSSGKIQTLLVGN
Method in brief: as §1

ETV6 = ETV6 (Homo sapiens, UniProt P41212 1-452)
Sequence of ETV6 (P41212 whole entry): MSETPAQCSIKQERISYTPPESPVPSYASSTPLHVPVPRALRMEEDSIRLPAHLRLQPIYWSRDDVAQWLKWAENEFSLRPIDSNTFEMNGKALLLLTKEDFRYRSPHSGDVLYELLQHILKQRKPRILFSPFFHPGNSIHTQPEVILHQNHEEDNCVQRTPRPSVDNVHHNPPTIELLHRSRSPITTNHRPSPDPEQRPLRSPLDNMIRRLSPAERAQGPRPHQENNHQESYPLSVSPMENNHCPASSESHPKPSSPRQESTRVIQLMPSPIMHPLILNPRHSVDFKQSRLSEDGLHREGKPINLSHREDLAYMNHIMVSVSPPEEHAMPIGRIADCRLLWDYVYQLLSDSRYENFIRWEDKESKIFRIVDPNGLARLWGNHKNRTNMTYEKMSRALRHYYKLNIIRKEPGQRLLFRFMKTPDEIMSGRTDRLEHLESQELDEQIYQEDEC
Method in brief: as §1

For AACGCA, the binding signal (ELK1) was 1.03 fold enrichment (6-mer frequency, TF over GST control), the binding signal (GABPA) was 1.06 fold enrichment (6-mer frequency, TF over GST control) and the binding signal (ERG) was 1.13 fold enrichment (6-mer frequency, TF over GST control). For the same sequence, the binding signal (ELF1) was 1.06 fold enrichment (6-mer frequency, TF over GST control), the binding signal (EHF) was 1.04 fold enrichment (6-mer frequency, TF over GST control) and the binding signal (SPIB) was 1.04 fold enrichment (6-mer frequency, TF over GST control). For the same sequence, the binding signal (ELK3) was 1.06 fold enrichment (6-mer frequency, TF over GST control), the binding signal (SPIC) was 1.02 fold enrichment (6-mer frequency, TF over GST control) and the binding signal (ETV2) was 1.1 fold enrichment (6-mer frequency, TF over GST control). The binding signal (ELF3) was 1.03 fold enrichment (6-mer frequency, TF over GST control), the binding signal (ETV1) was 1.09 fold enrichment (6-mer frequency, TF over GST control) and the binding signal (ERF) was 1.16 fold enrichment (6-mer frequency, TF over GST control). The binding signal (ETV3L) was 1.03 fold enrichment (6-mer frequency, TF over GST control), the binding signal (ETS2) was 1.1 fold enrichment (6-mer frequency, TF over GST control) and the binding signal (ETV3) was 1.03 fold enrichment (6-mer frequency, TF over GST control). For the same sequence, the binding signal (ETV6) was 1.06 fold enrichment (6-mer frequency, TF over GST control).

From article PMC7862700, “An all-to-all approach to the identification of sequence-specific readers for epigenetic DNA modifications on cytosine”
